Screen size: about 68,000 compounds; about 2,700 (4%) showed an effect of 50% or more. This is one part of a sample in which strong results are shown more often than they occur.

In this experiment the test system is Plasmodium berghei. The experiment is described as follows: Screen against P. berghei liver stage (PbLuc), transformed with Luciferase, at 2uM. The experiment is classed as functional, HepG2. The conditions noted are these: tested at 2 uM.
As for `Cc1cc(N(C)CCC(O)c2ccccc2)n2nccc2n1` (stereo not given), the INHIBITION is listed as 26.35%. In the case of `Cc1cccc(S(=O)(=O)N2CSCC2C(=O)NC(C)(C)C)c1` (stereo not given) it was 55.18%.

Take `CN(C)C(=O)NCc1cc2n(n1)CCCN(CC1[C@H]3CNC[C@@H]13)C2` (stereo not given in full): the INHIBITION is recorded as 14.46%.

As to `CC(=O)N1CCC(C(=O)N(CC(F)F)c2cccc(Cl)c2)CC1`, the INHIBITION was 23.06%. As to `CCOc1ncccc1C(=O)N1CCCC(n2nc(C)nc2C)C1` (stereo not given), the INHIBITION was found to be 20.44%. In the case of `Cc1nc(N)cc(C2CCN2CCC(N)=O)n1` (stereo not given) it was 11.32%.

Consider `CCCn1nnnc1CN(c1ccc(N2CCOCC2)cc1)C(C)C`, for which the INHIBITION was 36.28%. Regarding `CC(C)NS(=O)(=O)c1cc(C(=O)O)cc(-c2ccccc2C#N)c1`, the INHIBITION is reported as -10.44%. As to `O=C(Cc1cccs1)N1CC[C@H]2[C@H]1CCN2Cc1cccnc1`, the INHIBITION is recorded as 7.33%. The value for `CN(Cc1nnc(-c2ccco2)o1)C1CCCN(c2cccnn2)C1` (stereo not given) was 53.03%; that for `c1ccn(Cc2nnc3n2CCCN(Cc2ccoc2)C3)c1` was 18.31%. On to `CS(=O)(=O)NCCCn1ccc2ccccc21`, for which the INHIBITION was 24.23%.

`Cc1cc(N2CCOC(C(F)(F)F)C2)nc(-c2ccccc2O)n1` (stereo not given): the INHIBITION is -43.28%. Turning to `Cc1nc(N2CCCC2)nc2c1CCN(Cc1nccn1C)CC2`, the INHIBITION is recorded as 9.98%.

Take `Cn1cnc(S(=O)(=O)NCC2(O)CCc3ccccc32)c1` (stereo not given): the INHIBITION is listed as 30.34%.

Turning to `Nc1ncccc1CN1C[C@H]2CC[C@@H](C1)N(CC1CC1)C2=O`, the INHIBITION is on record as 70.26%.

As for `COc1ccc(-c2ccc(C(=O)O)c(F)c2)c(F)c1`, the INHIBITION came out at 17.01%.

As for `Cc1nc(-c2ccncc2)ncc1C(C)NC(=O)CN1CCCC1=O` (stereo not given), the INHIBITION was determined as 28.62%. Consider `CCN(CC1CCCN(CCc2cccc(OC)c2)C1)C(=O)CN(C)C` (stereo not given), for which the INHIBITION is recorded as -85.72%. As to `Cn1ccnc1CN1CCC2(CC1)CC(N1CCCC1)c1ccccc12` (stereo not given), the INHIBITION is -11.26%.

With `COC(=O)COc1cc(NCc2c(C)noc2C)c(Cl)cc1C`, the INHIBITION came to -55.9%. In the case of `O=C(c1ccncn1)N1CCC[C@]2(C[C@H](OCC3CC3)CO2)C1` it was 16.78%; in that of `O=C1CN(C(=O)c2cc(-c3ccco3)nc3c(Cl)cccc23)CCN1`, 38.83%; in that of `Cc1ccc(CN2CC[C@H]3[C@H](CO[C@H]3CN(C)C)C2)o1`, -0.69%. In the case of `CN(CC(=O)N(CCC#N)c1ccccc1)C1CCc2ccccc21` (stereo not given) it was -25.33%; in that of `CCC1CN(CC(=O)NCCOC)CCO1` (stereo not given), 36.09%.

As to `CCn1cc(S(=O)(=O)NC2CCCN(CCCc3ccccc3)C2)cn1` (stereo not given), the INHIBITION was found to be 7.21%. Turning to `CC(C)Cc1noc(-c2ccc(NCc3noc(C(C)C)n3)nc2)n1`, the INHIBITION was 42.17%. Turning to `CCc1[nH]n(C)c(=N)c1-c1ccc2c(c1)OCO2`, the INHIBITION is 37.53%. Consider `O=c1[nH]c(-c2cccnc2)nc2c1CCN(S(=O)(=O)N1CCCC1)C2`, for which the INHIBITION is -15.3%.

Regarding `COc1ccccc1CN1CC[C@H]2C[C@H](C(=O)N3CCCC3)O[C@H]2C1`, the INHIBITION amounted to 15.89%. For `CCS(=O)(=O)N1CCC(c2nnc(C3CC3)o2)CC1`, the INHIBITION worked out at 54.82%. `N#Cc1cccc(C(=O)N2CC(c3nc(-c4cccnc4)no3)C2)c1`: the INHIBITION was 25.53%. For the compound `COCCO[C@H]1CCN(C(=O)c2ccno2)[C@H]1Cc1cnn(C)c1`, the INHIBITION is given as 1.02%.

Take `CC(C)CN1C[C@@H]2CN(S(=O)(=O)c3cccs3)C[C@@H]2C1=O`: the INHIBITION turned out to be 29.85%.

As for `Cc1cc(=O)[nH]c(NCCNC(=O)c2ccccc2N2CCCC2)n1`, the INHIBITION was 41.14%. In the case of `Nc1nc2nc(C3CCCN(C(=O)c4cncs4)C3)ccc2s1` (stereo not given) it was 52.82%; in that of `O=C(c1ccc(=O)[nH]n1)N1CCCC(O)(CN2CCC(F)(F)CC2)CC1` (stereo not given), 23.7%. In the case of `Cc1cn(CC(=O)NC2CCC(C(=O)O)CC2)c2ccccc12` (stereo not given), the INHIBITION amounted to 0.13%. The value for `COCCc1noc(-c2ccc(=O)[nH]c2)n1` was -18.6%.

Take `CCC1=N[C@@]2(CC[C@@H]3CN(Cc4ccc(Cl)cc4)C[C@@H]32)C(=O)N1C`: the INHIBITION is 17.51%. In the case of `Cc1occc1C(=O)N1CCC2(CC1)C(c1cnn(C)c1)CC(=O)N2C` (stereo not given), the INHIBITION is recorded as -41.72%. Take `Cc1c(Br)cccc1C(=O)NCC1CCNCC1`: the INHIBITION was 5%. For the compound `CC(C)CNc1nccc(-c2cnc3sc(Cl)cn3c2=O)n1`, the INHIBITION is on record as -24.85%. The value for `Cn1cc(CN2C[C@H]3CCC[C@@]3(COc3ccccn3)C2)cn1` was 4.38%; that for `O=C([C@H]1C[C@H]2OCC[C@H]2N(Cc2ccccc2F)C1)N1CCCCO1` was 29.33%; that for `CCN1CCC(CNC(=O)C(c2ccccc2F)N(C)C)(N(C)C)CC1` (stereo not given) was 46.58%. `COc1cc(CN2CCC(COCc3ccccc3)CC2)cc(OC)c1`: the INHIBITION is on record as 55.25%. Regarding `CC(C)N1CCO[C@H]2CN(C(=O)c3ccoc3)C[C@H]21`, the INHIBITION was -17.23%. As for `COCCCC(=O)Nc1cc(Cl)c(Cl)cn1`, the INHIBITION worked out at 66.26%. The value for `CCC(Nc1nnnn1-c1ccccc1)C(=O)Nc1nc(C)cs1` (stereo not given) was -13.81%; that for `COCCn1cc2c(n1)C(CNS(C)(=O)=O)OCC2` (stereo not given) was 35.07%. With `CC(C)NC(=O)Cn1cc(OCc2ccc(F)cc2)c(=O)cc1CO`, the INHIBITION was 14.65%.

Turning to `CC(C)(Oc1ccc2c(c1)CCCC2=O)C(=O)NCc1ccco1`, the INHIBITION came out at 15.88%.

As for `O=C(CS(=O)(=O)Cc1cc(Cl)c2c(c1)OCCCO2)NCC1CC1`, the INHIBITION is on record as 2.77%. For the compound `CN1CCN(Cc2nnc(C3CCN(C(CO)CO)CC3)n2C)CC1`, the INHIBITION came out at 59.68%. Regarding `O=C(c1ccoc1)N1CCn2cnc(COCC3CC3)c2C1`, the INHIBITION is recorded as 41.79%. As to `COCC1CC2(CCN(S(=O)(=O)C3CC3)CC2)CN1c1ncccn1` (stereo not given), the INHIBITION is listed as 15.39%.

For `O=C(c1cncc(NCC2COc3ccccc3C2)n1)N1CCOCC1` (stereo not given), the INHIBITION was 10.77%. Consider `Cc1ncsc1CN1C[C@@H]2CC[C@H]1CN(Cc1ccccc1)C2`, for which the INHIBITION was 15.68%. For `c1cnc(N2CCC(c3csc(Nc4cnccn4)n3)CC2)nc1`, the INHIBITION was found to be -41.06%.

Take `O=C(CC1CC1)N1CCC2(COCc3cnc(N4CCOCC4)nc32)C1` (stereo not given): the INHIBITION stood at 51.72%.

Consider `Cn1nnc2c1CCN(CC1CC1)C2COCC1CC1` (stereo not given), for which the INHIBITION is -10.89%. Turning to `Clc1cncc(NCc2cccc(COC3CCOCC3)c2)n1`, the INHIBITION is -0.39%.

Consider `COC(=O)C1CCCCN1C(=O)c1ccc(N(C)C)cc1F` (stereo not given), for which the INHIBITION amounted to 36.67%. The value for `Cc1ccc(C2COCCN2C(=O)c2ccc(F)c(F)c2)o1` (stereo not given) was 70.24%; that for `O=C(C1CC1)N1CCN2C[C@@H](CO)[C@H](c3ccccc3)[C@H]2C1` was 14.45%; that for `Cc1nn(Cc2ccc(C(=O)NCCCN3CCOCC3)o2)c(C)c1Cl` was 32.66%. `N#Cc1cccnc1NCCc1cc(F)cc2c1OCOC2`: the INHIBITION is 4.68%. `O=C(c1ccoc1)N1CCCC2(CCC(=O)N2Cc2ccncc2)C1` (stereo not given): the INHIBITION is listed as 3.56%. Turning to `COCCN(Cc1cnn(C)c1)C(=O)C1COc2c(cccc2OC)C1` (stereo not given), the INHIBITION is 72.05%.

For `COCC(=O)N1C[C@H]2CNC[C@@]2(C(=O)NCc2nc(C)cc(C)n2)C1`, the INHIBITION is 67.44%.

As to `CCc1nccn1C1CCCN(C(=O)c2ccn(-c3ccccc3)n2)C1` (stereo not given), the INHIBITION is given as 6.54%.

As to `COCCN1C=NC2(CCC(C(=O)Nc3ccc(C)cc3)CC2)C1=O` (stereo not given), the INHIBITION amounted to -76.06%. Turning to `Cc1nccn1-c1cccc(N2CCC(OCC3CCCCO3)CC2)n1` (stereo not given), the INHIBITION came to -16.7%.

On to `CCC(CC)c1cc(CNC(=O)N2CCCC(C(=O)NC)C2)on1` (stereo not given), for which the INHIBITION is reported as 59.8%. In the case of `Cn1nc2c(cc1=O)CN(Cc1nc(-c3ccccn3)no1)CC2` it was 50.75%. As for `O=c1c(NCc2ccncc2)c(NCC(O)CN2CCOCC2)c1=O` (stereo not given), the INHIBITION was 1.08%. In the case of `C[C@@H]1CN(c2nc3c(cc2C(N)=O)CCC3)CC[C@@]1(O)C1CCC1` it was 2.79%; in that of `CCOc1nnc(CN2CCC(c3nc4ccccc4[nH]3)CC2)s1`, 28.42%. The value for `O=C(NC1CCC1)[C@H]1C[C@H]2CN(S(=O)(=O)c3ccccc3)C[C@@H]1O2` was 24.34%. Turning to `CC(O)CN1CCN(C(=O)c2cnc(OC(C)C)c(Cl)c2)CC1` (stereo not given), the INHIBITION is 19.59%. The value for `O=c1ccc2c(n1Cc1ccncc1)CCN(Cc1ccoc1)CC2` was 50.91%; that for `CC(C)c1noc(CCC(=O)Nc2cc(C(F)(F)F)c[nH]c2=O)n1` was 64.9%; that for `O=C1CN(C(=O)CNC(CC(F)(F)F)c2ccc(F)cc2)CCN1` (stereo not given) was 7.05%.

For `CCc1ocnc1C(=O)Nc1ccc2ccn(CCN(C)C)c2c1`, the INHIBITION is 53.19%. The value for `CCC(CO)NCc1ccc(-c2ccc(Cl)cc2)o1` (stereo not given) was 2.25%; that for `COc1ccc2c(c1)CCCN2Cc1nc2c(cnn2C)c(=O)[nH]1` was -70.71%; that for `Cc1ccc(N2CCCC(N(C)Cc3cc(C)no3)C2)nn1` (stereo not given) was 75.47%.

Consider `Cc1cccc(C2(CNC(=O)CO)CCCC2)c1`, for which the INHIBITION is recorded as 35.23%. In the case of `O=C(NC1CCCC1)c1nc(COc2ccc3c(c2)OCO3)no1`, the INHIBITION amounted to -11.86%. In the case of `COCCNc1nc(C2CCCC2)nc2c1CCNCC2` it was 34.98%; in that of `Cc1nnc(N2C[C@@H]3CCCO[C@@H]3[C@H](N3CCCC3=O)C2)s1`, 21.57%; in that of `COCCN1CCOCC12CCN(C(=O)c1ccoc1)CC2`, 52.62%.

Turning to `Fc1ccccc1-c1nnn(CCCc2nn[nH]n2)n1`, the INHIBITION worked out at -1.29%. For `Cc1nccn1CC1CCCN1S(=O)(=O)Cc1ccc(F)cc1` (stereo not given), the INHIBITION is given as -88.61%.

Turning to `O=C1NCCN(Cc2cccnc2)C1CC(=O)N1CCc2n[nH]cc2C1` (stereo not given), the INHIBITION was -3.25%.

Regarding `CC(C)n1c(=O)c2sccc2n(CC(=O)Nc2ccccc2)c1=O`, the INHIBITION was 10.62%. With `CCc1nnc(Nc2cccc(C3CCCN(CC(C)(C)C)C3)n2)s1` (stereo not given), the INHIBITION came to 53.05%.

Turning to `COC(=O)[C@@H]1Cc2ncn(C)c2CN1S(=O)(=O)c1ccc(Cl)cc1`, the INHIBITION came to 57.85%.

On to `O=C(Nc1cccnc1)[C@@H]1C[C@H]2OCC[C@H]2N(Cc2nccs2)C1`, for which the INHIBITION is reported as 1.06%.

`CN(C)C(=O)c1n[nH]c2c1CN(Cc1nccs1)CC2`: the INHIBITION is -8.84%. In the case of `Cc1ccc(CCC(C)NC2CCN(C(N)=O)CC2)cc1` (stereo not given), the INHIBITION is listed as -5.43%. In the case of `Cc1ccsc1C(=O)N1CCc2ncc(CN(C)C)n2CC1`, the INHIBITION is reported as 23.59%. `Cc1nc(C)n(C2CCCN(C(=O)c3csnn3)C2)n1` (stereo not given): the INHIBITION amounted to 53.45%.

For the origin of these results see ChEMBL document CHEMBL4513216, “Probing the Open Global Health Chemical Diversity Library for Multistage-Active Starting Points for Next-Generation Antimalarials” (ACS Infect Dis, 2020).
